Compounds without any hit were thinned out: in the full panel of roughly 83,000, 20% have a hit.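 Each cell line was grown in a 96-well plate and treated with one concentration of compound for 48 hours. Values below 10 were considered active.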 Calls of active or inactive are those of the source.

In the assay the test system is OVCAR-4 ovarian. Briefly: NCI-60 one-dose screen, 48 h (100 = growth as untreated, 0 = no growth, -100 = all killed). The following applies: 10 µM unless noted.
Regarding `CCN(CC)Cc1cc(Nc2ccnc3ccc(OC)cc23)ccc1O`, the growth was 55.3% (inactive). With `CC(C)(C)c1nn(-c2ccccc2)c2c1C(=O)CSC(c1ccc3c(c1)OCO3)N2` (centres undefined), the growth is 103% (inactive).

`CN(C)N1C(=O)c2c(Cl)c(Cl)c(Cl)c(Cl)c2C1=O`: the growth was 111% (inactive). For `O=c1c2cc(Cl)ccc2oc2ccc(OCCCCCN3CCCCC3)cc12` the value was 80.6% (inactive). For `O=C(CSc1nc2c(n1Nc1ccccc1)-c1ccccc1SC2)Nc1nccs1` the value was 102% (inactive). As for `CCNC(=O)c1ccc2c(c1)nc(-c1ccc(Cl)cc1)n2-c1cc(C(C)(C)C)[nH]n1`, the growth is 70.9% (inactive). For `CC(C)CC1NC(=O)C(CC(C)C)N(CO)C1=O` (centres undefined) the value was 113% (inactive); for `CCn1c(=O)c(C(=O)NCCCO)c(O)c2ccccc21`, 100% (inactive). For the compound `COc1cc(NCC(O)CN(CC(C)C)CC(C)C)c2ncccc2c1` (centres undefined), the growth is 19.5% (inactive).

Regarding `CC(=O)Nc1ccc(/C=N/N2CCCCCC2)cc1`, the growth was 99.1% (inactive). The same measure for `O=c1oc2ccccc2cc1-c1cc(-c2ccc(-c3cc(-c4cc5ccccc5oc4=O)nc(-c4cc5ccccc5oc4=O)c3)cc2)cc(-c2cc3ccccc3oc2=O)n1`: 100% (inactive). For `CCOC(=O)C(Cc1ccccc1)n1c(O)c(/C=N/c2ncc(Cc3ccc(Cl)cc3Cl)s2)sc1=S` (centres undefined) the value was 25.6% (inactive); for `COc1ccc(-c2cnc(-c3ccncc3-c3cccc(OC)c3)o2)cc1`, 37.6% (inactive); for `O=C(Nc1ccncc1)C(=O)c1cn(S(=O)(=O)c2cccc(Cl)c2F)c2ccccc12`, 65.4% (inactive).

These data come from PubChem BioAssay (NCI).
